SNCA expr inh = Primary qHTS assay for inhibitors of alpha-synuclein gene (SNCA) expression; HEK-293 SNCA-luciferase knock-in, luminescence, 24 h; Potency, µM (series often up to 57.2 µM), without a hit: at the highest dose activity change, negative = inhibition, hits mostly inhibitors; 140,000 tested, 0.17% active; AID 1671194, 2021;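 note: potency is the fitted concentration of half-maximal effect; plate controls were DMSO cells for no effect and cell-free wells for full effect; nearly all actives have a fitted effect of over 45% in size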
IP6K1 inhibitor = Primary qHTS assay for small molecule inhibitors of Inositol hexaphosphate kinase 1 (IP6K1); activity change, % (series mostly up to about 58 µM); 140,000 tested, 0.81% active; IP6K1 kinase, ADP-Glo luminescence, 2 h; stronger effect = lower value; AID 1645851, 2021; in the data active = activity change below about -25%; note: % is set by controls: 0 for no effect and ±100 for the full control effect
Target sequence (Q92551 whole entry, looked up): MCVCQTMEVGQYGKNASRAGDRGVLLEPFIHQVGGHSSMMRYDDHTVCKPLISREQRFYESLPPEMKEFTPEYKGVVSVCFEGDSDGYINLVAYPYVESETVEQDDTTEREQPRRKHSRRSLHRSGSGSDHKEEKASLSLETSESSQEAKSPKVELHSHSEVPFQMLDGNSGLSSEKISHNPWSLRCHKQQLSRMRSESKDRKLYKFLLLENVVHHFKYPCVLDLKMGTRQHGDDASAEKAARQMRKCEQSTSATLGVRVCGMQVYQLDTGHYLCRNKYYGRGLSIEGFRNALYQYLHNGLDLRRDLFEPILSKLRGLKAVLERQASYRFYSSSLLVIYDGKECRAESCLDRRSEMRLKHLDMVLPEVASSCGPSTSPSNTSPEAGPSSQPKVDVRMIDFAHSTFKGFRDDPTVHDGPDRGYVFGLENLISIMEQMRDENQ
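ADP-Glo luminescence measures ADP made by human IP6K1 during a 2 h RT reaction with ATP/IP6 (mix at 1.3 mM/130 uM); top library doses 57.5 and 19.1 uM final.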
HEK293 viab = GF-AFC viability counterscreen for inhibitors of alpha-synuclein gene (SNCA) expression | HEK-293-SNCA-luc viability, GF-AFC fluorescence, 24 h | Potency, µM (top dose mostly 57.1 µM), for the others: at the top dose activity change, negative = cytotoxicity, usual class: cytotoxic | 150,000 tested, 0.12% active;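 note: potency is the fitted concentration of half-maximal effect; 0% = DMSO-treated cells and -100% = medium-only wells without cells; nearly all actives have a fitted effect of over 30% in size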
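HEK-293-SNCA-luc cells (1500/well) plated 24 h, then exposed 24 h to a dilution series; GF-AFC added 30 min at 37C, fluorescence 405/540 nm; normalised to medium-only and DMSO wells, Hill fit.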
KDM5B inhibitor = Primary screen for KDM5B Histone Demethylases FDH-coupled qHTS; Lysine-specific demethylase 5B (Homo sapiens), Q9UGL1; KDM5B demethylase, FDH-coupled NADH fluorescence (FDH is formaldehyde dehydrogenase); Potency, µM (titrated, usually from 57.7 µM), actives largely listed as inhibitors; 220,000 tested, 2.6% active; note: potency is the fitted concentration of half-maximal effect; 0% is about no effect; nearly all actives have a fitted effect of over 70% in size
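Here, H3K4me3 peptide (12.5 µM in substrate mix) is demethylated by KDM5BΔAP, 200 nM final, after 10 min compound exposure. Formaldehyde product is coupled through FDH (0.25 U/mL in mix) to NADH fluorescence; 30-min ΔRFU feeds dose-response curves.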
IP6K1 conf = Confirmatory qHTS assay for small molecule inhibitors of Inositol hexaphosphate kinase 1 (IP6K1). shares compounds with IP6K1 inhibitor. recombinant IP6K1 kinase, ADP-Glo luminescence, 2 h. Potency, µM (top dose mostly 49 µM), for the others: at the highest dose activity change, negative = inhibition, actives largely listed as inhibitors. 1,200 tested, 13% active; note: potency is the fitted concentration of half-maximal effect; % is set by controls: 0 for no effect and ±100 for the full control effect; nearly all actives have a fitted effect of over 65% in size
Starred values were filed as active, the others as inactive; i = inactive; u = inconclusive; x = not tested or not shown; [ ] = another dose, or the depositor's remark. This is a sample that favours compounds with a hit; in the whole collection about 3% have one here. Unless noted, calls come from the whole dose curve; as a rule, active = well fitted curve in the direction sought with a large enough effect; inconclusive = small, poorly fitted or top-dose-only effect, or another doubt; inactive = no such curve, though single readings can be large; an effect the other way counts as inactive or inconclusive.

SMILES	SNCA expr inh	IP6K1 inhibitor	HEK293 viab	KDM5B inhibitor	IP6K1 conf
CCOC(=O)c1ccc(NC(=O)CSc2nc3cc4ccccc4cc3[nH]2)cc1	-1.8%	-25.5*	-6.0%	u	15.4%
CCOC(=O)c1cccc(NC(=O)c2oc3c(c2C)-c2nn(CC)cc2CC3)c1	34.3%	-28.3*	3.1%	u	u
Cn1nc(-c2nc(C3CCOC3)no2)cc1-c1ccccc1 (stereo not given)	-17.5%	-4.0	4.1%	i	x
COc1ccc(F)cc1-c1ccc(CN2CCC(NC(=O)c3cccnc3)C2)cc1 (stereo not given)	x	5.8	x	x	x
CCS(=O)(=O)N1CC(=O)N(c2ccc(Cl)cc2)C(C)(C(=O)NC2CCCCCC2)C1 (stereo not given)	20.1%	-33.8*	-20.6%	i	3.0%
COc1ccc(F)cc1-c1cccc(C(=O)NCCNC(=O)N(C)C)c1	31.4%	4.9	5.6%	x	x
Cc1ccc2nc(-c3ccco3)c(Nc3ccc4c(c3)OCCO4)n2c1	60.0%	-28.4*	-12.4%	i	15.9%
c1ccc(-c2nc3ccccc3s2)cc1	x	x	x	i	x
Cc1cccc(Cc2c(C)nc3nc(SCC(=O)NCc4ccc(F)cc4)nn3c2C)c1	-13.4%	-36.9*	-8.7%	u	u
CCCc1noc(-c2cccn3c(CNC(=O)c4cccc(Cl)c4)nnc23)n1	4.6%	-2.3	-12.9%	u	x
COc1cccc(-c2cc(C(=O)NCC(F)F)c3cnn(C)c3n2)c1	x	-3.6	x	x	x
NC(=O)Cc1c[nH]c2ncc(-c3cccc(C(F)(F)F)c3)cc12	-10.2%[87.6 µM]	-31.7*	4.2%[87.6 µM]	u	u
O=C(c1ccncc1)N1CCCN(c2ccc3nnc(-c4ccccc4)n3n2)CC1	x	12.0	x	x	x
CC(=O)N1CCN(C(=O)Cc2ccc(Nc3ncc(F)c(Nc4ccc(C(=O)Nc5ccccc5Cl)cc4)n3)cc2)CC1	x	-29.8*	u	x	u
OCCOCCN1CCN(C(c2ccccc2)c2ccc(Cl)cc2)CC1 (stereo not given)	-31.9%[25.6 µM]	-31.1*	-24.2%[23.9 µM]	x	3.66µM*
Cc1nc(N2CCOCC2)cc(N2CCN(C(=O)c3cccc(C(F)(F)F)c3)CC2)n1	x	x	x	i	x
Cc1nn(-c2nc3c(c(=O)n(CC(N)=O)c(=O)n3C)n2Cc2ccccc2)c(C)c1C	x	x	x	i	x
Cc1cc(C)c(CNC(=O)c2cc(-c3cccnc3)cc3c2OCCN3C)c(=O)[nH]1	16.8%[87.6 µM]	-28.1*	-11.6%[87.6 µM]	u	-29.7%
CC(=O)Nc1ccc(CN2CCC[C@H]2c2nc(-c3ccnc(NS(C)(=O)=O)c3)no2)cc1	26.0%	12.1	2.9%	u	x
CC(C)Cn1c(=O)c(C(=O)NCc2ccccc2F)nc2cccnc21	-9.1%	15.8	2.2%	x	x
CCCC(O)CN1CCC(=O)N(Cc2ccccc2)Cc2sccc21 (stereo not given)	x	14.9	x	x	x
COc1ccc(C(=O)Oc2ccc3c(=O)c(Oc4cccc(OC)c4)coc3c2)cc1	x	x	x	i	x
OC[C@H]1C[C@@H](NCc2cccc(Cl)c2)[C@H](O)[C@@H]1O	0.8%[87.6 µM]	-13.0	1.6%[87.6 µM]	u	x
Cc1ccc(-c2cccc(CN3CCCC3C(=O)N3CCOCC3)c2)cc1Cl (stereo not given)	x	-12.4	x	x	x
COc1cccc(C(=O)N2CCC(c3nc(C4CCOC4)no3)CC2)c1 (stereo not given)	2.8%	-36.9*	7.2%	u	-13.0%
SMILES	SNCA expr inh	IP6K1 inhibitor	HEK293 viab	KDM5B inhibitor	IP6K1 conf
F[C@@H]1CN(CC2CC2)C[C@@H]1OCc1nc2ccccc2o1	131.0%[87.6 µM]	2.4	2.1%[87.6 µM]	u	x
Cc1ccc([C@H]2Nc3ccc(S(=O)(=O)Nc4cccc(Cl)c4C)cc3[C@H]3C=CC[C@H]32)cc1	-9.7%	-27.0*	-18.6%	u	-5.2%
CC(C)C(=O)N1c2ncnn2C2(CCCCC2)[C@@H]2CCCC[C@@H]21	-20.3%	-29.9*	5.5%	u	-16.9%
CCN1CCN(C(c2ccc(F)cc2)c2sc3nc(-c4ccco4)nn3c2O)CC1 (stereo not given)	45.7%	-29.5*	u	i	u
COc1ccccc1-c1ccc(CN2CCCCC2C(=O)NCc2cccc(F)c2)cc1 (stereo not given)	x	6.0	x	x	x
Cc1ccc(/C=C(/C#N)C(=O)C(C)C)c(C)c1	x	x	x	i	x
Cc1cccc(Nc2sc(C(=O)c3ccc(Cl)cc3)c(N)c2C(N)=O)c1	0.0%	-38.8*	-9.2%	u	-10.1%
CCc1noc(-c2cccn3c(CNC(=O)c4ccc(OC)c(F)c4)nnc23)n1	-19.8%	26.0	2.3%	u	x
COc1ccc(OCC(=O)NCc2ccc3c(c2)CCN3C(=O)c2ccc(F)cc2)cc1	-4.1%	-35.9*	20.4%	u	-9.1%
O=C(NCC(=O)N1CCCN(S(=O)(=O)c2ccc(F)cc2)CC1)NCc1ccccc1	x	x	x	i	x
Cc1cccc(CNC(=O)c2noc(-c3ccc4c(c3)OCO4)n2)c1	75.5%	-3.3	5.0%	u	x
O=C(Nc1ccc2nc3n(c(=O)c2c1)CCCCC3)c1cccc(C(F)(F)F)c1	-20.6%	-25.3*	u	i	4.6%
O=C(Nc1ccccc1Cl)c1cc(S(=O)(=O)N2CCC3(CC2)OCCO3)ccc1F	-3.2%	-35.3*	4.7%	i	u
O=C(CSc1nnc2ccc(-c3ccco3)nn12)N1CCOCC1	x	x	x	i	x
Cc1nc2cc(-c3cccc(F)c3)nn2c(C)c1CCC(=O)NCCc1ccccc1	12.9%	-7.9	-1.1%	u	x
CCOc1cc(CNc2ccc(O)cc2)cc(Br)c1OCc1ccccc1	-5.9%	-42.6*	-10.8%	u	u
COc1ccc(-n2c(=O)c3c4c(sc3n(Cc3cc(=O)n5c(C)cccc5n3)c2=O)CCC4)c(OC)c1	-9.4%	-39.2*	u	u	-9.6%
Cc1cccc(OCCCCn2c(C3CC(=O)N(c4ccc(C)cc4C)C3)nc3ccccc32)c1 (stereo not given)	u	-39.2*	u	u	-18.5%
CN(Cc1noc(C2CCCC2)n1)c1cc(C2CC(O)C2)ncn1 (stereo not given)	1.2%	-27.8*	-10.8%	i	-3.0%
COCCN1CCCC[C@]2(C[C@H](C(=O)O)[C@H](c3ccco3)N2C(=O)Cc2cccs2)C1=O	x	-25.1*	x	x	u
Nc1ccc(C(=O)O)c(O)c1	0.0%[25.6 µM]	-74.0*	-9.8%[23.9 µM]	x	13.7%
COc1ccc(NC(=O)c2ccc3c(c2)C2(CCN(C)C2)CN3Cc2ccccc2)cc1 (stereo not given)	-6.7%[87.6 µM]	7.7	3.8%[87.6 µM]	u	x
COc1ccc(OC(=O)c2nc(SCc3ccc(C)cc3)ncc2Cl)cc1	6.1%	-28.2*	4.6%	u	-2.7%
